± gives the standard deviation.
Legend:
Details in all cases: modulator concentration 10 µM
[1] = system: RAW-Dual (murine macrophage reporter line); assay: NF-kB reporter (SEAP) activity fold change vs agonist alone; higher = enhanced NF-kB activity
How it was run: (§1)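 Compound reached 10 μM final in each well by pin transfer, onto RAW-Dual murine macrophage reporter cells seeded at 50 000 per well in 384-well plates. After 1 hour at 37 °C, the cells were stimulated overnight with a PRR agonist. SEAP in the supernatant was read with QUANTI-Blue at 620 nm absorbance for NF-κB, and Lucia luciferase was read with QUANTI-Luc luminescence for IRF. Each signal was turned into fold change against the mean agonist-only control on the same plate, and two replicate plates were averaged with propagated errors.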

[2] = system: RAW-Dual (murine macrophage reporter line); assay: IRF reporter (Lucia luciferase) activity fold change vs agonist alone; higher = enhanced IRF activity
How it was run: as §1

[3] = system: RAW-Dual (murine macrophage reporter line); assay: viability score (confluency relative to resting cells, overnight) (fraction); higher = more viable, active = viable (0.7 or more)
How it was run: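 Overnight exposure to 10 μM final compound was carried out on RAW-Dual macrophages in 384-well plates. IncuCyte software generated two confluency masks over all wells imaged with IncuCyte. The viability score gives confluency in relation to resting cells. A compound met the cutoff if each mask exceeded 70% of resting cells.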

[4] = agonist: CpG ODN 1826 0.5 ug/mL

| Structure (SMILES) | NF-kB reporter [1, 4] | NF-kB reporter ([1]; agonist: LPS 0.1 ug/mL) | NF-kB reporter ([1]; agonist: MPLA […]) | IRF reporter ([2]; agonist: 3'3'-cGAMP 10 ug/mL) | IRF reporter ([2]; agonist: LPS 0.1 ug/mL) | IRF reporter ([2]; agonist: MPLA […]) | viability score [3] |
| --- | --- | --- | --- | --- | --- | --- | --- |
| Cc1cccc(Nc2ccccc2C(=O)O)c1C | 0.847 ± 0.063 | 0.923 ± 0.13 | 0.962 ± 0.035 | 1.03 ± 0.075 | 1.03 ± 0.092 | 0.98 ± 0.089 | 0.999 (active) |
| Nc1ccccc1S(N)(=O)=O [Prestw-913] | 0.95 ± 0.19 | 1.07 ± 0.13 | 1.04 ± 0.092 | 0.943 ± 0.062 | 0.991 ± 0.23 | 1.1 ± 0.2 | 0.995 (active) |
| O=C(O)CCC(=O)Nc1ccc(Br)cn1 | 1.17 ± 0.098 | 1.02 ± 0.066 | 1.02 ± 0.04 | 1.02 ± 0.19 | 1.12 ± 0.14 | 0.938 ± 0.27 | 0.997 (active) |
| COc1ccc(-c2[nH]c(-c3cccc(OC)c3)nc2SCC(=O)NC2CCCC2)cc1 | 0.849 ± 0.074 | 1.13 ± 0.056 | 1.91 ± 0.15 | 0.438 ± 0.026 | 0.824 ± 0.044 | 1.85 ± 0.14 | 1 (active) |
| CC(C)(C)C1CCc2c(sc(NC(=O)c3ccc(Cl)cc3)c2C(N)=O)C1 (configuration not stated) | 1.02 ± 0.086 | 1.05 ± 0.093 | 0.91 ± 0.081 | 0.961 ± 0.043 | 1.55 ± 0.23 | 1.16 ± 0.089 | 1.01 (active) |
| CCOc1cc(C=C2SC(=S)N(CCS(=O)(=O)O)C2=O)ccc1O | 0.952 ± 0.087 | 1.04 ± 0.077 | 0.951 ± 0.15 | 0.925 ± 0.027 | 1.28 ± 0.14 | 0.997 ± 0.2 | 1.02 (active) |
| CC(=O)N1CCC(C(=O)NC(Cn2nccn2)c2ccccc2)CC1 (configuration not stated) | 0.87 ± 0.05 | 1.06 ± 0.09 | 1.05 ± 0.082 | 1.04 ± 0.051 | 1.34 ± 0.25 | 1.56 ± 0.46 | 0.935 (active) |
| Cl.N=C1CCCN1Cc1[nH]c(=O)[nH]c(=O)c1Cl | 1.46 ± 0.062 | 0.379 ± 0.037 | 0.688 ± 0.06 | 0.423 ± 0.028 | 0.796 ± 0.23 | 0.995 ± 0.31 | 0.961 (active) |
| CC(=O)N(C1=C(Nc2ccccc2)C(=O)c2ccccc2C1=O)c1ccccc1 | 2.44 ± 0.19 | 1.52 ± 0.098 | 2.64 ± 0.16 | 2.12 ± 0.063 | 5.77 ± 0.43 | 3.69 ± 0.39 | 0.334 (inactive) |
| COc1ccc(N2C(=O)C(=Cc3ccc([N+](=O)[O-])s3)SC2=S)cc1 | 0.879 ± 0.17 | 1.55 ± 0.14 | 1.71 ± 0.16 | 0.439 ± 0.012 | 1.25 ± 0.23 | 1.2 ± 0.26 | 0.9 (active) |
| CC1=CCC(C2Nc3ccccc3-c3nnc(SCc4ccc(C)cc4)nc3O2)CC1 (configuration not stated) | 1.05 ± 0.13 | 1 ± 0.057 | 0.881 ± 0.053 | 0.978 ± 0.053 | 1.5 ± 0.1 | 1.22 ± 0.15 | 1.01 (active) |
| O=c1sn(-c2cccc3ccccc23)c(=O)n1Cc1ccccc1 | 0.647 ± 0.1 | 0.501 ± 0.15 | 0.653 ± 0.044 | 0.473 ± 0.016 | 0.441 ± 0.14 | 0.81 ± 0.12 | 0.181 (inactive) |
| COc1cccc(-c2csc(NC(=O)C3CC3)n2)c1 | 1.16 ± 0.19 | 1.44 ± 0.11 | 1.31 ± 0.17 | 1.19 ± 0.053 | 1.26 ± 0.26 | 1.35 ± 0.14 | 1 (active) |
| OCCCNCC(O)Cn1c2ccc(Br)cc2c2cc(Br)ccc21 (configuration not stated) | 0.661 ± 0.043 | 0.653 ± 0.057 | 1.75 ± 0.049 | 0.626 ± 0.046 | 1.19 ± 0.073 | 1.91 ± 0.18 | 0.108 (inactive) |
| C#CCN[C@@H]1CCc2ccccc21.CS(=O)(=O)O | 0.992 ± 0.1 | 1.03 ± 0.12 | 1.03 ± 0.031 | 0.933 ± 0.087 | 0.913 ± 0.03 | 0.849 ± 0.1 | 0.996 (active) |
| NC(=O)c1ccc(I)c([N+](=O)[O-])c1 | 0.743 ± 0.25 | 0.842 ± 0.23 | 0.828 ± 0.046 | 0.678 ± 0.024 | 0.905 ± 0.32 | 1 ± 0.13 | 0.981 (active) |
| COc1ccc(CCNC(=O)NCc2nn(C3CCCC3)c3c2CCCC3)cc1 | 0.854 ± 0.037 | 1.04 ± 0.12 | 1.12 ± 0.08 | 0.726 ± 0.057 | 1.13 ± 0.18 | 1.15 ± 0.27 | 0.983 (active) |
| CC(C)(C)NCC(=O)Nc1ccc(S(N)(=O)=O)cc1 | 0.762 ± 0.061 | 0.821 ± 0.064 | 1.06 ± 0.091 | 1.02 ± 0.049 | 1.52 ± 0.098 | 1.7 ± 0.2 | 0.997 (active) |

| Structure (SMILES) | NF-kB reporter [1, 4] | NF-kB reporter ([1]; agonist: LPS 0.1 ug/mL) | NF-kB reporter ([1]; agonist: MPLA […]) | IRF reporter ([2]; agonist: 3'3'-cGAMP 10 ug/mL) | IRF reporter ([2]; agonist: LPS 0.1 ug/mL) | IRF reporter ([2]; agonist: MPLA […]) | viability score [3] |
| --- | --- | --- | --- | --- | --- | --- | --- |
| Nc1ccccc1NC(=O)c1ccc(CNC(=O)OCc2cccnc2)cc1 | 2.23 ± 0.17 | 1.53 ± 0.14 | 1.96 ± 0.052 | 0.17 ± 0.033 | 0.252 ± 0.025 | 0.298 ± 0.029 | 0.913 (active) |
| COc1cccc(C=Nc2cccc([N+](=O)[O-])c2C)c1O | 0.661 ± 0.054 | 0.906 ± 0.066 | 0.978 ± 0.035 | 0.903 ± 0.077 | 0.93 ± 0.088 | 0.948 ± 0.17 | 1 (active) |
| COc1ccc(NC(=O)c2cn(-c3cc(N4CCSCC4)ncn3)cn2)cc1 | 1.04 ± 0.058 | 1.13 ± 0.091 | 0.939 ± 0.041 | 1.03 ± 0.069 | 1.13 ± 0.23 | 1.07 ± 0.33 | 0.997 (active) |
| CN(C)CCC(c1ccc(Br)cc1)c1ccccn1.O=C(O)/C=C\C(=O)O (configuration not stated) | 1.07 ± 0.14 | 1.15 ± 0.27 | 0.939 ± 0.052 | 0.71 ± 0.024 | 1.17 ± 0.34 | 0.918 ± 0.086 | 1.01 (active) |
| O=C(N/N=C/c1ccc([N+](=O)[O-])o1)c1ccc(O)cc1 | 1.54 ± 0.21 | 2.63 ± 0.4 | 2.97 ± 0.26 | 1.01 ± 0.051 | 1.88 ± 0.34 | 1.43 ± 0.12 | 0.968 (active) |
| O=C1CN(/N=C/c2ccc([N+](=O)[O-])o2)C(=O)N1 | 1.13 ± 0.27 | 1.14 ± 0.087 | 0.87 ± 0.068 | 0.821 ± 0.029 | 1.21 ± 0.16 | 1.14 ± 0.17 | 0.994 (active) |
| Cc1cc(C)c2c(c1)[C@@H](N(Cc1cc(C(F)(F)F)cc(C(F)(F)F)c1)c1nnn(C)n1)CCCN2C[C@H]1CC[C@H](C(=O)O)CC1 | 0.717 ± 0.054 | 0.861 ± 0.097 | 1.08 ± 0.036 | 0.985 ± 0.058 | 0.955 ± 0.033 | 1.09 ± 0.14 | 1.01 (active) |
| Cc1occc1C(=O)NN=Cc1cc([N+](=O)[O-])ccc1O | 1.12 ± 0.11 | 0.959 ± 0.12 | 1.16 ± 0.079 | 0.681 ± 0.096 | 1.23 ± 0.095 | 1.27 ± 0.28 | 0.997 (active) |
| CN(C)CCC=C1c2ccccc2C=Cc2ccccc21.Cl | 0.43 ± 0.079 | 1.25 ± 0.15 | 1.13 ± 0.069 | 0.406 ± 0.019 | 1.61 ± 0.14 | 1.18 ± 0.13 | 0.918 (active) |
| COC(CNS(=O)(=O)c1ccccc1Br)c1ccc(Cl)s1 (configuration not stated) | 0.968 ± 0.32 | 1.08 ± 0.1 | 1.07 ± 0.071 | 1.18 ± 0.039 | 1.01 ± 0.12 | 1.21 ± 0.24 | 0.959 (active) |
| Cc1cc(-c2ccc(NC(=O)c3ccc([N+](=O)[O-])cc3)c(C)c2)ccc1NC(=O)c1ccc([N+](=O)[O-])cc1 | 0.994 ± 0.067 | 0.988 ± 0.06 | 0.928 ± 0.064 | 0.966 ± 0.057 | 1.26 ± 0.08 | 1.15 ± 0.27 | 0.999 (active) |
| O=c1[nH]c(=O)n([C@H]2C[C@H](O)[C@@H](CO)O2)cc1I | 1.11 ± 0.15 | 0.928 ± 0.058 | 0.992 ± 0.044 | 1.04 ± 0.068 | 0.992 ± 0.069 | 0.967 ± 0.15 | 0.998 (active) |
| Cc1ccc(C(=O)NC(=S)Nc2nc(-c3cccc([N+](=O)[O-])c3)cs2)cc1C | 1.02 ± 0.12 | 0.98 ± 0.16 | 0.977 ± 0.036 | 0.931 ± 0.17 | 1.08 ± 0.094 | 1.12 ± 0.13 | 1 (active) |
| Cc1ccc2[nH]c(=O)c(-c3cc(-c4ccccc4)c4ccccc4n3)c(-c3ccccc3)c2c1 | 0.938 ± 0.081 | 1.1 ± 0.11 | 0.816 ± 0.051 | 1.08 ± 0.037 | 1.17 ± 0.19 | 1.04 ± 0.072 | 1.02 (active) |
| Cc1cc(C(=O)Nc2ccccc2S(C)(=O)=O)no1 | 1.17 ± 0.069 | 1.04 ± 0.08 | 0.992 ± 0.055 | 0.995 ± 0.056 | 1.04 ± 0.05 | 1.06 ± 0.15 | 1 (active) |
| O=C(C=Cc1ccccc1)NC(NC(=S)Nc1cccc2cccnc12)C(Cl)(Cl)Cl (configuration not stated) | 0.507 ± 0.089 | 0.575 ± 0.067 | 0.624 ± 0.048 | 0.452 ± 0.027 | 1.01 ± 0.1 | 1.13 ± 0.25 | 1.01 (active) |
| Nc1ccn([C@@H]2O[C@H](CO)[C@@H](O)[C@@H]2O)c(=O)n1 | 1.36 ± 0.27 | 1.38 ± 0.13 | 1.38 ± 0.19 | 0.687 ± 0.025 | 1.08 ± 0.16 | 1.14 ± 0.12 | 0.35 (inactive) |
| CC(Oc1ccc(Cl)cc1)C(=O)NCc1cccnc1 (configuration not stated) | 1.2 ± 0.11 | 0.981 ± 0.12 | 0.989 ± 0.096 | 1.05 ± 0.026 | 1.31 ± 0.17 | 1.17 ± 0.12 | 1.01 (active) |
